# In the library only some 11% were active in any assay of this set; here they are far more common.
# NIH3T3 tox: kills NIH 3T3 cells | AID 1345082 | 94,000 tested, 4.3% active | Potency, µM (top dose mostly 96.7 µM), for inactives: top-dose activity change, negative = cytotoxicity, usual class: inhibitors | NIH 3T3 viability, CellTiter-Glo ATP luminescence, 48-72 h; note: nearly all actives have a fitted effect of over 55% in size
#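 Cytotoxicity is measured as loss of cellular ATP: NIH 3T3 cells (400/well) are exposed to compound for 48 or 72 hr at 37 °C, then CellTiter-Glo luminescence is imaged after 10 min at room temperature.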
# HEK293 tox: HEK 293 cell cytotoxicity; HEK 293 viability, ATP luminescence (CellTiter-Glo), 48-72 h; Potency, µM (doses to about 115 µM), for inactives: at the highest dose activity change, negative = cytotoxicity, actives largely listed as inhibitors; AID 1345083; 94,000 tested, 6.6% active; note: nearly all actives have a fitted effect of over 60% in size
#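 HEK 293 seeded at 250 cells/well receive compound via pintool. After 48 or 72 hr at 37 degree Celsius, 5% CO2 and 95% humidity, CellTiter-Glo is dispensed and luminescence read following 10 min at room temperature.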
# NPR1 antag: blocks ANP-stimulated signaling of human Npr1 receptor | P16066 | HEK293 hNpr1 GloSensor cGMP, ANP-stimulated luminescence | Potency, µM (doses to about 46.3 µM), for the others: top-dose activity change, negative = inhibition, hits mostly inhibitors | 76,000 tested, 1.6% active | AID 1347048; calls by dose curve; note: nearly all actives have a fitted effect of over 60% in size
# Target sequence (P16066 whole entry, looked up): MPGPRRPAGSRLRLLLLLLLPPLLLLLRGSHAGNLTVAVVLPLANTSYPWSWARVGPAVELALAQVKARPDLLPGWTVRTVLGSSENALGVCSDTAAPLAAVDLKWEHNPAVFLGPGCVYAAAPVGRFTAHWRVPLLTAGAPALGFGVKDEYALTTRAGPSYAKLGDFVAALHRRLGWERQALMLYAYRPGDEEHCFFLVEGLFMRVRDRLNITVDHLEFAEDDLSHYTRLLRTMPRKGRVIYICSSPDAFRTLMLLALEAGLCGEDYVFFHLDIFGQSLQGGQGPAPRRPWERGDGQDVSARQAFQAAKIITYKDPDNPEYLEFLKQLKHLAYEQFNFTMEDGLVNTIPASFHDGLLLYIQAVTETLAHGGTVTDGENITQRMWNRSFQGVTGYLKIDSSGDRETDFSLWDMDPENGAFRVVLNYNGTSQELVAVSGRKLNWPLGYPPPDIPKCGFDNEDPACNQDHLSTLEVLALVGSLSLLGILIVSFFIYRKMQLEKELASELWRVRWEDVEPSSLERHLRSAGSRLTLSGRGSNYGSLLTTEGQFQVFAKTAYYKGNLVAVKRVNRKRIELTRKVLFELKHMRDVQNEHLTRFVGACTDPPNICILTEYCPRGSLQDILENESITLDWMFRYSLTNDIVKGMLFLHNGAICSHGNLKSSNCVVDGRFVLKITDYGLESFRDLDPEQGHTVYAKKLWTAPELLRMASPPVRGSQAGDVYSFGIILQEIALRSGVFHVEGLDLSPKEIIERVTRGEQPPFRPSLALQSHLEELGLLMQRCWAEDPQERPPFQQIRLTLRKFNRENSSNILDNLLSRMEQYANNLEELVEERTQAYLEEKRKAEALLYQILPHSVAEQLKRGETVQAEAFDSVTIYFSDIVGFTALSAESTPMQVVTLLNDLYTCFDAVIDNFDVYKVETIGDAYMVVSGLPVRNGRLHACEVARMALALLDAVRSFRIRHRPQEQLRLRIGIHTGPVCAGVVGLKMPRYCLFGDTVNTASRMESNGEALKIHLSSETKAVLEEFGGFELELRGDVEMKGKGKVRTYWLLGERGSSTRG
#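 HEK293 cells stably expressing human Npr1 and cGMP GloSensor pGS-40F, loaded 2 h with 2% GloSensor reagent, given compound 30 min at room temperature. Luminescence read before and 20 min after 0.1 nM hNppA.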
# Luciferase inh: inhibitors of firefly (Photinus pyralis) luciferase. P08659. purified P. pyralis luciferase, luminescence, biochemical. Potency, µM (top dose mostly 115 µM), actives largely listed as inhibitors. 76,000 tested, 2.5% active. AID 1347043; note: nearly all actives have a fitted effect of over 65% in size
#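 Purified P. pyralis luciferase (10nM final) in 50mM Tris acetate pH 7.5, 10mM Mg acetate, 0.01% Tween-20, 0.05% BSA with 10uM D-luciferin and 10uM ATP. Compounds titrated qHTS. Luminescence imaged on CCD.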
# * hit, by the source's call; i = inactive; ? = inconclusive; . = no result given; [ ] = remark or other dose. Unless noted, calls come from the whole dose curve; as a rule, active = well fitted curve in the direction sought with a large enough effect; inconclusive = small, poorly fitted or top-dose-only effect, or another doubt; inactive = no such curve, though single readings can be large; an effect the other way counts as inactive or inconclusive. % is set by controls: 0 for no effect and ±100 for the full control effect; potency is the fitted concentration of half-maximal effect.
SMILES,NIH3T3 tox,HEK293 tox,NPR1 antag,Luciferase inh
COc1cc2c(cc1CCc1ccccc1)N(C(=O)C1CCC(C)CC1)CC21CCN(C(C)=O)CC1 (stereo not given),32µM*,40µM*,?,i
O=C(c1ccccc1)N1C[C@@H]2C[C@H](C1)c1c(/C=C/c3ccc(Cl)cc3)ccc(=O)n1C2,?,89µM*,1%[70.6 µM],i
CCc1cnc(N2CCC3(CC2)C(=O)Nc2cc(OCc4ccccc4)c(OC)cc23)nc1,?,?,-1%,i
O=C(c1cccs1)N1[C@H]2CC[C@@H]1c1cnc(-c3ccc(F)cc3)nc1C2,?,?,11µM*,?
O=C(Nc1ccccc1)OC[C@H]1C[C@@H]2CCN1C[C@@H]2c1cc(C2CCCC2)nc(-c2ccncc2)n1,7.9µM*,4µM*,?,?
O[C@H]1[C@H](NCc2ccccn2)[C@H]2CO[C@H](O2)[C@@H]1N1CCCC1,i,4%[172 µM],6%[70.6 µM],i
Cc1ccccc1S(=O)(=O)N1[C@H]2CC[C@@H]1c1cnc(-c3ccccc3)nc1C2,?,25µM*,?,i
Cn1cc(CN2CCOC[C@H](O)C2)c2ccccc21,89µM*,63µM*,4%[70.6 µM],i
COC[C@H]1CCCN1C[C@H]1CN2CC[C@H]1C[C@@H]2CNC(=O)Nc1ccc(OC)cc1,-4%[138 µM],-12%[172 µM],-2%[70.6 µM],i
Cc1nc(-c2ccco2)cc([C@H]2CN3CC[C@H]2C[C@@H]3CNC(=O)c2cccs2)n1,-25%[138 µM],-29%[172 µM],-1%[70.6 µM],i
COc1ccc(-c2cc([C@H]3CN4CC[C@H]3C[C@@H]4CNC(=O)Nc3ccccc3)n(C)n2)cc1,79µM*,?,2%,i
COc1ccc(NC(=O)N2[C@H]3CC[C@@H]2c2cnc(-c4ccccc4)nc2C3)cc1OC,-22%,?,0%,i
Cn1nc(C2CCCCC2)cc1[C@H]1CN2CC[C@H]1C[C@@H]2CO,?,?,0%[70.6 µM],i
COc1cc2c(cc1OCC1CC1)NC(=O)C21CCN(Cc2ccccc2O)CC1,40µM*,?,-17%[70.6 µM],i
CN1CCCC(C(=O)N2C3CCC2CN(Cc2cccnc2)C3)C1 (stereo not given),3%,-23%,.,.
COc1cc2c(cc1OCc1ccncc1)NC(=O)C21CCN(C(C)=O)CC1,?,-29%[172 µM],-4%[70.6 µM],i
O=C(Nc1cccc(C(F)(F)F)c1)OC[C@H]1C[C@@H]2CCN1C[C@@H]2c1cc(C2CCCC2)nc(-c2ccncc2)n1,?,4µM*,?,i
COc1cc2c(cc1Oc1ccccc1)NC(=O)C21CCN(C(=O)c2ccccc2)CC1,?,?,?,i
COc1ccccc1-c1cc([C@H]2CN3CC[C@H]2C[C@@H]3COC(=O)NC(C)C)nc(C)n1,45µM*,?,-4%[70.6 µM],i
CN1CCN(C(=O)Cc2c[nH]c3ncc(-c4ccc5c(c4)OCO5)cc23)CC1,?,?,-1%[70.6 µM],22µM*
Cn1cc(-c2cnc3[nH]cc(CC(=O)N4CCN(Cc5ccccc5)CC4)c3c2)cn1,40µM*,?,-8%[70.6 µM],?
COc1ccc(NC(=O)NC[C@H]2C[C@@H]3CCN2C[C@@H]3c2cc(-c3ccccc3Br)nc(C)n2)cc1,?,79µM*,-5%,i
Cc1nc(-c2ccccc2)cc([C@H]2CN3CC[C@H]2C[C@@H]3CNC(=O)NC(C)C)n1,?,?,-7%[70.6 µM],i
CCOC(=O)[C@H]1CN(C(=O)OCC)[C@]2(C)C(=O)N(C)c3ccccc3[C@H]12,-16%,?,.,.
COc1cc2c(cc1OCc1ccccc1)NC(=O)C21CCN(Cc2ccncc2)CC1,?,?,?,i
O=c1c(-c2cccs2)ccc2n1C[C@H]1C[C@@H]2CN(C2CCOCC2)C1,-27%[174 µM],-19%[172 µM],-1%[70.6 µM],i
O=C(NC[C@H]1C[C@@H]2CCN1C[C@@H]2CN1C[C@@H]2C[C@H](C1)c1cccc(=O)n1C2)c1ccc(C(F)(F)F)cc1,-5%,?,7%,i
O=C(O)c1cccc(C(=O)N2C[C@@H]3C[C@H](C2)c2ccc(NC(=O)C4CC4)c(=O)n2C3)c1,?,?,-2%[70.6 µM],i
COc1ccc(C(=O)NC[C@H]2C[C@@H]3CCN2C[C@@H]3c2cc(-c3cccs3)nn2C)cc1,?,?,-3%,i

# Screens as filed in PubChem BioAssay.
